Hits are enriched below; roughly 15% of the tested compounds scored in any of these assays.
ELG1 repair inh: qHTS screen for small molecules that inhibit ELG1-dependent DNA repair in human embryonic kidney (HEK293T) cells expressing luciferase-tagged ELG1. hit rate 2.3% among 330,000. AID 504467, 2011. Potency, µM (highest dose often 46.1 µM), for inactives: at the highest dose activity change, negative = inhibition, usual class: inhibitors. HEK293T ELG1-luciferase reporter, luminescence, 16 h; DNA damage induced by 5-fluorouridine; note: nearly all actives have a fitted effect of over 55% in size
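Luminescence from the luciferase reporter, measured 30 min after ONE-Glo reagent at room temperature, was the read-out. Beforehand, 2,000 cells per well were exposed for 16 hr at 37 °C to 5-fluorouridine together with compound or vehicle.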
RORgamma inh: qHTS for inhibitors of ROR gamma transcriptional activity; Drosophila S2 Gal4-RORgamma UAS-luciferase reporter, 20 h; hit rate 5.4% among 310,000; AID 2551, 2010; Potency, µM (top dose mostly 53.6 µM), without a hit: top-dose activity change, negative = inhibition, most hits filed as inhibitors; Nuclear receptor ROR-gamma (Mus musculus), P51450; note: nearly all actives have a fitted effect of over 60% in size
Target sequence (P51450 whole entry, looked up, the tested form may be a part): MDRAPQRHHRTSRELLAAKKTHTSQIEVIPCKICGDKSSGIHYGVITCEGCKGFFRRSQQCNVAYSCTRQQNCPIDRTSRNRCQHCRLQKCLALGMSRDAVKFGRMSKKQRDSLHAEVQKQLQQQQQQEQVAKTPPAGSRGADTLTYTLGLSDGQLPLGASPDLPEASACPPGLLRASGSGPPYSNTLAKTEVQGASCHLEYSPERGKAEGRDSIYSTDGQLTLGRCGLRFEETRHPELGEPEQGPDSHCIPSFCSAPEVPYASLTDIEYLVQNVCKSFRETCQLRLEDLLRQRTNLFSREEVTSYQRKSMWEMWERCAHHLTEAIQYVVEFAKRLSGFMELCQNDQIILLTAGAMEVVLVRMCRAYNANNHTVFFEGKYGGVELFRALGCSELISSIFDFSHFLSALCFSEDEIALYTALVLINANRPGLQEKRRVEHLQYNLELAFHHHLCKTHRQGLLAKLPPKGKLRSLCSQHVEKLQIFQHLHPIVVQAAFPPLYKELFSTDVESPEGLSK
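ROR gamma transcriptional activity was tracked as Gal4-UAS luciferase output in stably transfected Drosophila Schneider cells, with compound added 1 hr before 700 uM copper sulfate induction and a 20 hr ambient-temperature incubation.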
DT40 TDP1 no CPT: qHTS for Inhibitors of human tyrosyl-DNA phosphodiesterase 1 (TDP1): qHTS in cells in absence of CPT | Potency, µM (highest dose often 46.2 µM), for the others: at the highest dose activity change, negative = growth inhibition, hits mostly inhibitors | DT40 Tdp1-/- hTDP1 cells, no CPT, ATP luminescence, 48 h | hit rate 15% among 420,000 | AID 686978, 2013; note: nearly all actives have a fitted effect of over 55% in size
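Growth kinetics read by CellTiter-Glo luminescence after ≥48 hr at 37 °C. Cells: DT40 Tdp1-/- stably carrying human TDP1, 400 per well, compound exposure in the absence of CPT (DMSO vehicle).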
VP16 counter: VP16 counterscreen qHTS for inhibitors of ROR gamma transcriptional activity. Drosophila S2 Gal4-VP16 UAS-luciferase, luminescence, 20 h. Potency, µM (doses to about 53.6 µM), for inactives: at the top dose activity, negative = inhibition, usual class: inhibitors. hit rate 3.5% among 310,000;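 note: Gal4-VP16 expression switched on by copper sulfate through the metallothionein promoter; nearly all actives have a fitted effect of over 50% in size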
12-LOX inh: Primary qHTS assay for inhibitors of human arachidonate 12S-lipoxygenase (ALOX12): Round 2; Polyunsaturated fatty acid lipoxygenase ALOX12 (Homo sapiens), P18054; AID 1671190, 2021; purified 12hLO, xylenol orange hydroperoxide absorbance; hit rate 1.1% among 580,000; Potency, µM (titrated, usually from 108 µM), for the others: at the top dose activity change, negative = inhibition, actives largely listed as inhibitors
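Purified human 12hLO at 150 nM in 25 mM Hepes, 0.01% Triton X-100, pH 7.0, preincubated 15 min at room temperature with compound. Reaction started with 40 uM arachidonic acid, 30 min at room temperature. Hydroperoxide measured by Fe-xylenol orange, 573/405 nm absorbance ratio.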
TDP1 cell CPT: qHTS for Inhibitors of human tyrosyl-DNA phosphodiesterase 1 (TDP1): qHTS in cells in presence of CPT; chicken DT40 Tdp1-/-;hTDP1 cells + 20 nM CPT, ATP luminescence, 48 h; Potency, µM (doses to about 46.2 µM), for inactives: at the top dose activity change, negative = growth inhibition, actives largely listed as inhibitors; hit rate 12% among 420,000; note: nearly all actives have a fitted effect of over 55% in size
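Chicken DT40 Tdp1-/- cells stably complemented with human TDP1 were seeded at 400 cells/well in medium containing 20 nM camptothecin, exposed to pin-transferred compounds, and grown at 37 °C for at least 48 hr. Viability was read as ATP luminescence.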
* hit, by the source's call; ? = inconclusive; / = no result given; [ ] = dose if it differs, or a comment. Calls come from the whole dose curve; as a rule, active = well fitted curve in the direction sought with a large enough effect; inconclusive = small, poorly fitted or top-dose-only effect, or another doubt; inactive = no such curve, though single readings can be large; an effect the other way counts as inactive or inconclusive. % is set by controls: 0 for no effect and ±100 for the full control effect; potency is the fitted concentration of half-maximal effect.

SMILES	ELG1 repair inh	RORgamma inh	DT40 TDP1 no CPT	VP16 counter	12-LOX inh	TDP1 cell CPT
O=C(Nc1ccc2oc(-c3cccnc3)nc2c1)c1ccc(Cl)c([N+](=O)[O-])c1	/	/	/	/	-6.1%	/
Oc1ccc(Br)cc1C1C=C(c2ccc3c(c2)OCO3)NC(c2ccc(Br)cc2)N1 (centres undefined)	/	/	7.94µM*	/	/	10µM*
CCOc1ccc(-c2nc(C)c(C(C)=O)n2O)cc1	?	17.9%	-16.0%	25.1µM*	?	-33.9%
COc1ccc(-n2c(CCc3ccccc3)nnc2SCC(=O)c2ccc(Cl)cc2)cc1	?	4.1%	?	?	-15.6%	?
Cc1cccc(C(=O)N2CC(c3nnc(-c4ccncc4)o3)C3(CCOCC3)C2)c1 (centres undefined)	/	/	/	/	43.8%	/
CCCCCCC[n+]1ccc(/C=C/c2c[nH]c3ccccc23)cc1	/	/	0.316µM*	/	/	0.282µM*
Cc1ccc(NC(=O)C(C)N2CCCc3ccccc32)cc1S(=O)(=O)N1CCOCC1 (centres undefined)	/	/	6.51µM*	/	?	-88.0%
CCOc1ccc(N(C)S(=O)(=O)c2cc(-c3cc(C)no3)ccc2C)cc1	?	27.9%	?	-17.3%	-9.4%	?
COc1ccc(/C=N/OCC(=O)Nc2cc(C)on2)cc1OC	10.6%	-19.2%	-29.2%	-9.8%	-15.0%	8.6%
CC1=C[C@@H](CNC(=O)C2CCCCC2)[C@H](C(C)C)C[C@H]1CC(=O)N1CCN(c2ccccn2)CC1	/	/	/	/	10.5%	/
CCCCOc1ccc(CSC(CC(=O)O)C(=O)O)cc1 (centres undefined)	0.7%	2.24µM*	-3.2%	-16.4%	-28.7%	8.1%
O=C(NCCN1CCCC1)c1ccc(Cn2c(=S)[nH]c3cc4c(cc3c2=O)OCO4)cc1	-6.3%	5.7%	23.1µM*	6.3%	?	-28.9%
CC(C)(C)[C@@H]1COC(=O)[C@@H](NC(=O)OCC2c3ccccc3-c3ccccc32)C/C=C\C[C@@H](CC(=O)NCCO)C(=O)N1	0.3%	/	11.6µM*	/	-1.4%	18.4µM*
CCN(CC)S(=O)(=O)c1cc(NC(=O)C(C)N(C)CC(=O)Nc2c(C)cccc2C)ccc1C (centres undefined)	20.6µM*	9.2%	18.4µM*	28.2%	0.4%	25.9µM*
COc1ccccc1N(C)S(=O)(=O)c1ccc(Cl)c(C(=O)NNC(=O)c2ccccc2O)c1	26.2%	-33.6%	?	?	2.5%	?
Cc1nn2c(=O)cc(COC(=O)c3ccc(NC(=O)c4ccc(C(C)(C)C)cc4)cc3)nc2s1	/	/	16.4µM*	/	-17.6%	?
CN1CCN(c2ccc(NC(=O)CN(Cc3ccccc3)S(=O)(=O)c3ccccc3)cc2)CC1	/	/	/	/	-26.1%	/
CN(C)S(=O)(=O)c1cccc(NC(=O)c2ccc(N3CCOCC3)c([N+](=O)[O-])c2)c1	18.4µM*	?	?	2.2%	3.7%	16.4µM*
CCSc1cnn(-c2ccccc2)c(=O)c1Cl	/	/	?	/	?	5.7%
N/C(=N\OC(=O)CCC1CCCCC1)c1ccc([N+](=O)[O-])cc1	?	44.6%	-22.6%	23.6%	-17.3%	-31.9%
CC(C)(C)c1cc(CCC(=O)NNC(=O)c2ccco2)cc(C(C)(C)C)c1O	2.3%	18.2%	?	2.0%	-1.3%	-8.4%
CC1=C(c2ccccc2)C(=S)NC(C)(C)C1	1.2%	2.51µM*	-10.4%	7.08µM*	?	-12.6%
C=C(C)CNC(=S)NNC(=O)CCn1c2ccccc2c2ccccc21	-0.2%	7.08µM*	?	?	?	?
c1ccc(CC2=NOC3(CCN(Cc4ccccc4)C3)C2)cc1 (centres undefined)	/	/	/	/	55.3%[176 µM]	/
c1ccc(-c2nnc3sc(-c4cc5ccccc5o4)nn23)cc1	-0.2%	-28.8%	?	-6.4%[0.365 µM]	5.2%	16.4µM*
SMILES	ELG1 repair inh	RORgamma inh	DT40 TDP1 no CPT	VP16 counter	12-LOX inh	TDP1 cell CPT
CC(SC1CCCC1)C(=O)Nc1ccc(Cl)cc1Cl (centres undefined)	/	/	/	/	-0.7%	/
Nc1c(C(=O)NC2CC2)c2nc3ccccc3nc2n1-c1ccc2c(c1)OCO2	16.4µM*	6.4%	?	?	0.0%	?
Cc1n[nH]c(=S)n1-c1ccc(Cl)cc1	?	?	1.8%	-9.3%	?	?
CCc1ccc(-n2nc(CO)c(C(=O)NCc3ccc(OC)cc3)n2)cc1	/	/	/	/	11.6%	/
Cc1ccc(O)c(N=Cc2cccs2)c1	?	?	?	-22.4%	?	23.1µM*
CCOC(=O)c1cc(S(=O)(=O)N2CCc3ccccc32)cn1C	?	42.4%	2.31µM*	1.8%	-15.0%	?
O=c1c(N2CCN(c3ccc(F)cc3)CC2)csc2ccc(F)cc12	/	/	?	/	?	18.4µM*
CC(=O)Nc1ccc(N2CCCCC2)c(C(=O)Nc2cccc(C)c2)c1	?	40.6%	9.2µM*	-6.8%	?	?
Cc1cccc(NC(=O)CSc2nnc(CNC(=O)c3ccc(S(=O)(=O)N(C)C)cc3)n2-c2cccc(C)c2)c1	-15.5%	?	?	-3.0%	-17.2%	16.4µM*
COC(=O)c1cc2n(n1)CCCN(C(=O)c1ccc(OC)nc1OC)C2	/	/	/	/	71.1%	/
O=C(NCC1CCCN1S(=O)(=O)c1cccs1)c1cccc(F)c1 (centres undefined)	4.4%	/	18.4µM*	/	-17.6%	16.4µM*
O=c1cc(CNCc2nc(-c3ncccn3)no2)[nH]c2ccc(F)cc12	/	/	/	/	64.0%	/
Cc1ccccc1-c1cc2nc(Nc3ccc(F)cc3)n(C)c(=O)c2s1	/	/	23.1µM*	/	?	?
CCNc1nc(-c2ccc3c(c2)CCC(=O)N3)cs1	/	/	/	/	20µM*	/
Cc1sc2ncnc(SCc3ccco3)c2c1C	?	?	?	-13.3%	-3.4%	?
CCC1c2nccn2CCCN1C(=O)CCc1c(C)noc1C (centres undefined)	/	/	/	/	-3.9%	/
CCCCOc1ccc(NC(=O)COc2ccccc2C)c2cccnc12	/	/	/	/	7.9%	/
CCC(=O)c1ccc2c(c1)N(CCCN1CCN(CCO)CC1)c1ccccc1S2	/	?	4.73µM*	-28.0%	/	2.99µM*

From PubChem BioAssay
